# Out of some 52,000 compounds screened, about 4,300 (8.3%) were called active. For the sample, actives were picked, then their nearest neighbours and some compounds at random. Values without a mark were called inactive. Cut-off read from the data, not from the text of the source: active = survival mostly below about 52% (no sharp cut-off); inactive = mostly above about 56%.
# Test system: DeltatarO mutant
# Assay: S. aureus survival, RN4220 and DeltatarO strains – OD600, teichoic acid synthesis inhibitors, primary screen (AID 463173)
# Details: S. aureus RN4220 wild type/DeltatarO growth, OD600, 18 h, active compounds read low, screened at 18.75 µg/mL (by protocol)
row,Compound,survival
1,COC(=O)c1c(NC(=O)COc2c(C)ccc(C)c2C)sc2c1CCC(C)C2 (stereo not given),22% (active)
2,O=C(O)c1ccc(NCc2nc3ccccc3n2CCOc2ccccc2Cl)cc1,59%
3,CCC1CCCCN1C(=O)CCS(=O)(=O)c1cc2c(cc1C)NC(=O)CO2 (stereo not given),81%
4,Cc1nn(-c2ccccc2)c(OC(=O)c2ccccc2)c1S(=O)(=O)c1ccccc1,81%
5,COc1ccc(CCNC(=O)c2ccc3c(c2)N(Cc2ccccc2C)C(=O)c2ccccc2S3)cc1OC,118%
6,Cc1cc(Br)ccc1NC(=O)C1(S(=O)(=O)c2ccc(Cl)cc2)CC1,62%
7,CC(C)c1ccc(Nc2c(-c3ccc(N(C)C)cc3)nc3cnccn23)cc1,43% (active)
8,COc1ccc(S(=O)(=O)Nc2cccc(-c3ccc(N4CCCCCC4)nn3)c2)c(OC)c1,74%
9,CCN(CC)CCNC(=O)Cn1nc(C)c2c(C)n(-c3ccccc3)nc2c1=O,70%
10,Clc1cccc(-n2cc(-c3ccccc3)c3c(NC4CCCC4)ncnc32)c1,78%
11,Cc1cccc(CCNC(=O)c2ccc3c(c2)nc2n3CCCCC2)c1,77%
12,CCc1cc(C(=O)OC)c(NC(=O)CC2SC(=NC)N(C)C2=O)s1 (stereo not given),106%
13,CC(=O)c1cccc(NC(=O)c2sc(-n3nc(C)c(CCC(C)C)c3C)nc2C)c1,53%
14,CCOc1ccc(-c2cc(C(=O)NCc3ccccc3Cl)c3ccccc3n2)cc1,89%
15,COc1ccc(/C=C\c2onc(C)c2S(=O)(=O)N2CCC(C(=O)Nc3cccc(C)c3C)CC2)cc1,68%
16,COc1cccc(CNc2ncnc3onc(C)c23)c1,125%
17,N#Cc1ccc(NC(=O)CNCC2CCCCC2)cc1,100%
18,COc1ccc2oc(=O)c(C(=O)NCCc3c(C)[nH]c4ccc(F)cc34)cc2c1,46%
19,Cc1cc(C)cc(N2CC(c3nc(-c4cccc(Cl)c4)no3)CC2=O)c1 (stereo not given),37% (active)
20,CCOC(=O)C1CCN(c2c(C(=O)c3ccc(OCC)cc3)cnc3ccc(OC)cc23)CC1,37%
21,CCOc1cccc2sc(NC(=O)c3ccc(S(=O)(=O)N4CCCc5ccccc54)cc3)nc12,74%
22,Cc1ccccc1OCCn1cc(C(=O)c2ccco2)c2ccccc21,44%
23,COc1ccccc1C1c2c(-c3ccc(Cl)cc3)n[nH]c2C(=O)N1c1ccc(C)cc1 (stereo not given),79%
24,Cc1ccc(Nc2ncnc3onc(C)c23)cc1Cl,67%
25,O=C(Nc1cccnc1)c1cccc(C(=O)Nc2cccnc2)c1,79%

# Reference: PubChem BioAssay AID463173 (ICCB-Longwood Screening Facility, Harvard Medical School, 2010)
